Screens: PubChem, several laboratories
Shown are actives, neighbours in structure and some others; about 3.7% of the full set was active somewhere.
tim23-1 inh: tim23-1 yeast growth inhibition. S. cerevisiae tim23-1 growth, BacTiter-Glo luminescence, 24 h. inhibition, % at 20 µM. 1.3% of 330,000 active. AID 463212;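 active means growth inhibition of the mutant yeast at or above 50%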;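 further: temperature-sensitive mutant grown at 25 °C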
PfHsp90 set2: growth inhibition of yeast expressing Plasmodium Hsp90; inhibition, % at 9.4 µM; AID 504621; S. cerevisiae expressing PfHsp90, BacTiter-Glo ATP, 48 h; yeast lacking PDR1 and PDR3 efflux regulators; 0.32% of 310,000 active;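 active means every replicate shows inhibition above about 80%, whatever the replicate mean, limit read from the data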
TIM10 inh: inhibits growth of TIM10 yeast strain | 1.4% of 330,000 active | inhibition, % at 10 µM | S. cerevisiae TIM10 strain growth, BacTiter-Glo luminescence, 24 h;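 active means inhibition of 40% or more at the single tested concentration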;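 further: wild-type TIM10 isogenic control strain grown at permissive 25 °C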
V-ATPase pH: regulators of yeast V-ATPase proton transport | response, % at 10 µM | S. cerevisiae, pHLuorin cytosolic pH fluorescence | 0.37% of 350,000 active | AID 504577; in the data active means response mostly above about 7.3%, no sharp cut-off; inactive means mostly below about 5.4%; further: actives read high
tim10-1 inh: growth inhibitors of tim10-1 mutant yeast; S. cerevisiae tim10-1 ts strain growth, BacTiter-Glo, 24 h; inhibition, % at 20 µM; 2.2% of 330,000 active; AID 463190;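 active means inhibition of at least 40%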;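 further: mutant grown at 25 °C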
VATPase regulator: modulates yeast V-ATPase proton transport; S. cerevisiae pHLuorin cytosolic pH; response, % at 10 µM; shares compounds with V-ATPase pH; AID 602197; 2% of 980 active; in the data active means response above about 24%
Each line names hits and unclear results; the compound was inactive in the other large screens (follow-up assays come after a bar, where shown).

COC(=O)CC1COc2ccccc2N1S(=O)(=O)c1ccc(OC)cc1 (stereo not given)	none
COc1cccc(OC)c1OC(=O)/C=C/c1ccc(C)o1	none
COc1ccc(/C=C/C(=O)c2ccc(O)cc2)cc1	V-ATPase pH 9.3 | VATPase regulator inactive
COc1cccc(NC(=O)CSc2nc3c(sc4ccccc43)c(=O)n2CCCN2CCCC2)c1	none
CCS(=O)c1scc(-c2ccc(Cl)cc2)c1C#N (stereo not given)	V-ATPase pH 9.0 | VATPase regulator inactive
O=C(N/C(=C\c1ccc(Br)cc1)C(=O)N1CCOCC1)c1ccco1	V-ATPase pH 14 | VATPase regulator inactive
CN(Cc1ccccc1)S(=O)(=O)c1ccc(N2CCOCC2)nc1	none
O=C(NC(=S)NC1CCSC1=O)c1cccs1 (stereo not given)	V-ATPase pH 8.3 | VATPase regulator inactive
CC1=C(C(=O)N(C)C)CC(CC(=O)NC2CCCCC2)C(=O)N1CCCN1CCCC1=O (stereo not given)	none (no result: tim23-1 inh, PfHsp90 set2, TIM10 inh, tim10-1 inh)
O=C(Nc1ccncc1)c1cc(-c2ccccn2)nc2ccccc12	none
Cc1cccc(/C=C2\Sc3ccc(C(=O)N4CCOCC4)cc3N(C)C2=O)c1	none
Cc1ccc(S(=O)(=O)N2CCC(C(=O)Nc3ccc(S(=O)(=O)N4CCCC4)cc3)CC2)cc1	none
CCCCCCCCNC(=O)c1cccnc1SCC(=O)Nc1ccccc1OC	V-ATPase pH 16 | VATPase regulator inactive
Cc1ccc(S(=O)(=O)N(Cc2ccccc2F)C(=O)N2CCN(C)CC2)cc1	none
COc1ccc(S(=O)(=O)N2CCN(Cc3cccc([N+](=O)[O-])c3)CC2)cc1	none
CCCn1c(NC(=O)c2ccccc2)nc2ccccc21	none
CC(=O)Nc1ccc2nc(CN3CCN(Cc4ccc(F)cc4)C(CCO)C3)ccc2c1 (stereo not given)	V-ATPase pH 11 | VATPase regulator inactive
Cn1nc(C(=O)N2CCN(c3ccc(Cl)cc3)CC2)c2c1-c1ccccc1S(=O)(=O)C2	V-ATPase pH 8.6 | VATPase regulator inactive
CC(Sc1nc2ncc(Cl)cc2[nH]1)C(=O)Nc1ccccc1[N+](=O)[O-] (stereo not given)	none (no result: tim23-1 inh, PfHsp90 set2, TIM10 inh, tim10-1 inh)
CN(C)C(=O)CN1CCN(c2nc3nonc3nc2N2CCCCC2)CC1	V-ATPase pH 13 (no result: PfHsp90 set2) | VATPase regulator inactive
CC1CN(CC(O)COc2ccc(C(C)C)cc2)CC(C)O1 (stereo not given)	V-ATPase pH 8.8 | VATPase regulator inactive
COC(=O)c1c(N2C(=O)CC(Sc3ccccc3C(=O)O)C2=O)sc(C)c1C (stereo not given)	none
COc1ccc(-n2ccn(CC(=O)Nc3ccc(OC)cc3OC)c(=O)c2=O)cc1	V-ATPase pH 9.4 | VATPase regulator inactive
O=C(O)CC(CNS(=O)(=O)c1ccccc1)c1ccccc1 (stereo not given)	V-ATPase pH 7.1 | VATPase regulator inactive
NC(=S)N/N=C/c1ccc(-c2ccccc2)o1	none
Cc1nn(C)c(C(=O)NC(=S)Nc2ccccc2Br)c1Cl	none
CC1CN(C(=O)c2ccc(OC3CCN(Cc4ccccn4)CC3)cc2)CCN1C (stereo not given)	none
CC12CCC(=O)N1C(C(=O)N1CCN(c3ccc(C(F)(F)F)cc3[N+](=O)[O-])CC1)CS2 (stereo not given)	none
CCOc1ccc(NC(=S)NCc2nc3ccccc3[nH]2)cc1	V-ATPase pH 11 | VATPase regulator inactive
CC(C)c1ccc(C(=O)OCC(=O)Nc2cccc(S(=O)(=O)NC3=NCCC3)c2)cc1	V-ATPase pH 7.2 (no result: tim23-1 inh, PfHsp90 set2, TIM10 inh, tim10-1 inh) | VATPase regulator inactive
Cc1ccc(Nc2nnc(C)c3ccccc23)c(C)c1	V-ATPase pH 12 | VATPase regulator inactive
CCn1cc(S(=O)(=O)N2CCN(Cc3cccc(Cl)c3)CC2)cn1	V-ATPase pH 6.1 | VATPase regulator inactive
CCc1ccc2nc(N3CCN(C(=O)C(C)(C)C)CC3)sc2c1	none
CCCS/C(N)=N/N=C/c1ccccc1O	none
CCc1nc(NC(C)(C)C)c2cnn(-c3ccccc3)c2n1	none
Oc1ccc(Cl)cc1CNCc1ccc(F)cc1	none
CCOC(=O)c1c(C)nc2ccccc2c1C	none | VATPase regulator inactive
COc1ccc(C(=O)Nc2ccc3c(c2)nc(CCNC(C)=O)n3C)cc1	none
CCOC(=O)CNC(=O)N1C[C@H]2CON(C)[C@H]2C[C@H]1c1ccccc1Br	none (no result: tim23-1 inh, PfHsp90 set2, TIM10 inh, tim10-1 inh)
COc1ccc(S(=O)(=O)N(C)c2ccc(OC(=O)C(C)Oc3ccc(F)cc3)cc2)cc1 (stereo not given)	none
O=C(CCc1nnc(-c2ccc3c(c2)OCO3)o1)NC(c1cccnc1)C(F)(F)F (stereo not given)	V-ATPase pH 8.6 | VATPase regulator inactive
COC(CNC(=O)C1CC(=O)N(CCc2ccc(C)cc2)C1)OC (stereo not given)	none
CCCCCn1nc(C(=O)N(CC(C)C)c2c(N)n(CCCC)c(=O)[nH]c2=O)c2ccccc2c1=O	V-ATPase pH 22 (no result: PfHsp90 set2) | VATPase regulator inactive
COc1ccc(S(=O)(=O)N(CC(=O)N2CCN(C)CC2)c2ccc(C)cc2)cc1OC	V-ATPase pH 12 | VATPase regulator inactive
O=C(c1ccccc1)c1ccc(OCC(O)CNCc2ccc(F)cc2)cc1 (stereo not given)	none (no result: tim23-1 inh, TIM10 inh, tim10-1 inh)
CC(=O)N1CCSc2ccc(S(=O)(=O)Nc3cccc(C)c3)cc21	none
CC(/C=N/NC(=O)c1ccncc1)=C\c1ccccc1	none
Cc1ccc(S(=O)(=O)Nc2cnc3ccccc3c2)cc1	V-ATPase pH 9.9 | VATPase regulator inactive
CCc1ccccc1OCC(=O)Nc1cccc(S(=O)(=O)NC2=NCCC2)c1	V-ATPase pH 9.5 (no result: PfHsp90 set2) | VATPase regulator inactive
CCOC(=O)c1[nH]c(=O)c2ccccc2c1O	none | VATPase regulator inactive
COc1ccccc1NS(=O)(=O)c1cccc(C(=O)N2CCCCCC2)c1	none (no result: PfHsp90 set2)
COc1ccccc1CN1CC(C(=O)NCc2cc(C(C)C)no2)CCC1=O (stereo not given)	none
COc1ccc(N2CCN(C(=O)c3ccc(S(=O)(=O)N4CCCCCC4)cc3)CC2)cc1	V-ATPase pH 13 | VATPase regulator inactive
CCN(Cc1ccccc1)C(=O)CCS(=O)(=O)c1ccc2c(c1)CCN2C(C)=O	none
Cc1onc(-c2ccccc2)c1C(=O)NC1CCC(C)CC1 (stereo not given)	none
O=C(O)CNC(=O)C(c1ccccc1)c1ccccc1	V-ATPase pH 11 | VATPase regulator inactive
O=C(CSc1ncnc2c1nnn2Cc1ccccc1)NC1CCCC1	none
COc1cc(NC(=S)NC(=O)c2ccccc2F)ccc1NC(=O)c1ccco1	V-ATPase pH 54 | VATPase regulator inactive
O=C(CCC1CCN(C(=O)CC2=CCCCC2)CC1)NCc1ccc(F)cc1	V-ATPase pH 7.1 (no result: tim23-1 inh, PfHsp90 set2, TIM10 inh, tim10-1 inh) | VATPase regulator inactive
CC(C)Cn1c(C(C)C)nc([N+](=O)[O-])c1Sc1ccc(Cl)cn1	none (no result: PfHsp90 set2)
Cc1ccc(/C=C/C(=O)c2ccc(N3CCOCC3)cc2)s1	V-ATPase pH 10 | VATPase regulator inactive
COc1ccc(C/C(C)=N/NC(=O)c2ccc(Cl)cc2)cc1	V-ATPase pH 105 | VATPase regulator inactive
COCCOC(=O)c1c(NC(=O)CNCc2ccco2)sc(C(N)=O)c1C	V-ATPase pH 10 | VATPase regulator inactive
